Hit rate of the full screen: of about 5,500 compounds, about 2,000 (36%) were called active. Roughly 18% stayed inconclusive and do not appear here. Rule as the data show it: active = normalized growth mostly below about 0.91 (no sharp cut-off); inconclusive = no clear call, values can overlap the other calls; inactive = mostly above about 0.92. This is one part of the list.
Assay: chemical genetic growth profiling, strain panel (AID 1159580);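 also: tested at 20 µM; growth read once vehicle control cultures reached saturation at 30 °C; 1 = growth at the plate median or of vehicle wells; lower values mean less growth of the strain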
Details: S. cerevisiae deletion strains, growth OD

Measured: normalized growth

O=C1CC(c2ccc(O)c(O)c2)Oc2cc(O)cc(O)c21 (stereo unspecified)
inactive: locus YAL021C, strain ccr4, stronger effect = lower value 0.989 | locus YAL026C, strain drs2, stronger effect = lower value 1 | locus YAL030W, strain snc1, stronger effect = lower value 0.994 | locus YBL061C, strain skt5, stronger effect = lower value 0.984 | locus YBR009C, strain hhf1, stronger effect = lower value 1.01 | locus YBR023C, strain chs3, stronger effect = lower value 0.987 | locus YBR171W, strain sec66, stronger effect = lower value 0.993 | locus YBR231C, strain swc5, stronger effect = lower value 0.958 | locus YBR279W, strain paf1, stronger effect = lower value 1.01 | locus YCL011C, strain gbp2, stronger effect = lower value 1 | locus YCL016C, strain dcc1, stronger effect = lower value 1.01 | locus YCL061C, strain MRC1, stronger effect = lower value 0.989 | locus YCL069W, strain vba3, stronger effect = lower value 1.01 | locus YCR088W, strain abp1, stronger effect = lower value 0.999 | locus YDL005C, strain med2, stronger effect = lower value 0.977 | locus YDL040C, strain nat1, stronger effect = lower value 1.01 | locus YDR001C, strain nth1, stronger effect = lower value 1.01 | locus YDR069C, strain doa4, stronger effect = lower value 0.958 | locus YDR137W, strain rgp1, stronger effect = lower value 0.995 | locus YDR159W, strain sac3, stronger effect = lower value 0.995 | locus YDR195W, strain ref2 0.983 | locus YDR297W, strain sur2, stronger effect = lower value 1.01 | locus YDR334W, strain swr1, stronger effect = lower value 1.01 | locus YDR335W, strain msn5, stronger effect = lower value 0.994 | locus YDR392W, strain spt3, stronger effect = lower value 0.967 | locus YEL003W, strain gim4, stronger effect = lower value 0.994 | locus YEL037C, strain rad23, stronger effect = lower value 0.986 | locus YEL061C, strain CIN8 (second series), stronger effect = lower value 1.01 | locus YER015W, strain faa2, stronger effect = lower value 0.996 | locus YER016W, strain bim1, stronger effect = lower value 0.992 | locus YER111C, strain swi4, stronger effect = lower value 0.99 | locus YER155C, strain BEM2 (second series), stronger effect = lower value 0.984 | locus YFR010W, strain ubp6, stronger effect = lower value 0.97 | locus YGL167C, strain pmr1, stronger effect = lower value 0.991 | locus YGL173C, strain kem1, stronger effect = lower value 0.987 | locus YGL227W, strain vid30, stronger effect = lower value 1 | locus YGL240W, strain doc1, stronger effect = lower value 1.02 | locus YGL253W, strain hxk2, stronger effect = lower value 1.01 | locus YHR013C, strain ard1, stronger effect = lower value 0.974 | locus YHR027C, strain rpn1, stronger effect = lower value 1.01 | locus YHR142W, strain chs7, stronger effect = lower value 0.969 | locus YJL092W, strain hpr5, stronger effect = lower value 1 | locus YJL095W, strain BCK1 (second series), stronger effect = lower value 1 | locus YJL115W, strain asf1, stronger effect = lower value 1 | locus YJL129C, strain trk1, stronger effect = lower value 0.999 | locus YJL154C, strain vps35, stronger effect = lower value 1.02 | locus YJL164C, strain tpk1, stronger effect = lower value 0.973 | locus YJL166W, strain qcr8, stronger effect = lower value 1.01 | locus YKL160W, strain elf1, stronger effect = lower value 0.975 | locus YKR026C, strain gcn3, stronger effect = lower value 1.02 | locus YKR091W, strain srl3, stronger effect = lower value 0.994 | locus YLL001W, strain dnm1, stronger effect = lower value 0.992 | locus YLL026W, stronger effect = lower value 1 | locus YLL041C, strain sdh2, stronger effect = lower value 0.997 | locus YLR027C, strain aat2, stronger effect = lower value 1.01 | locus YLR221C, strain rsa3, stronger effect = lower value 0.998 | locus YLR258W, strain gsy2, stronger effect = lower value 0.992 | locus YLR262C, strain YPT6 (second series), stronger effect = lower value 1.01 | locus YLR320W, strain mms22, stronger effect = lower value 0.98 | locus YLR342W, strain FKS1, stronger effect = lower value 0.993 | locus YLR357W, strain rsc2, stronger effect = lower value 0.966 | locus YLR370C, strain arc18, stronger effect = lower value 1.01 | locus YLR384C, strain iki3, stronger effect = lower value 1.01 | locus YML120C, strain ndi1, stronger effect = lower value 1 | locus YMR058W, strain fet3, stronger effect = lower value 0.969 | locus YMR125W, strain sto1, stronger effect = lower value 0.995 | locus YMR129W, stronger effect = lower value 1 | locus YMR205C, strain PFK2, stronger effect = lower value 1 | locus YMR231W, strain pep5, stronger effect = lower value 0.996 | locus YNL071W, strain lat1, stronger effect = lower value 0.998 | locus YNL209W, strain ssb2, stronger effect = lower value 1 | locus YNL248C, strain rpa49, stronger effect = lower value 0.989 | locus YNL322C, strain KRE1 (second series), stronger effect = lower value 0.997 | locus YNR049C, strain mso1, stronger effect = lower value 1 | locus YOR001W, strain rrp6, stronger effect = lower value 0.997 | locus YOR070C, strain gyp1, stronger effect = lower value 0.992 | locus YOR080W, strain dia2, stronger effect = lower value 0.984 | locus YOR083W, strain WHI5, stronger effect = lower value 0.951 | locus YOR106W, strain vam3, stronger effect = lower value 0.984 | locus YOR265W, strain rbl2, stronger effect = lower value 1 | locus YOR270C, strain vph1, stronger effect = lower value 1.08 | locus YOR290C, strain snf2, stronger effect = lower value 0.995 | locus YPL051W, strain arl3, stronger effect = lower value 0.975 | locus YPL078C, strain atp4, stronger effect = lower value 0.991 | locus YPL106C, strain sse1, stronger effect = lower value 0.993 | locus YPL240C, strain hsp82, stronger effect = lower value 1.01

Reference: PubChem BioAssay AID1159580 (chemical genetic matrix, 2015)
